Reference: PubChem BioAssay (NCATS)
A number with no mark means an inactive call. Records with an inconclusive call do not appear. A call without a number means that no potency is given here. Active and inactive are the calls of the source. Unless noted, calls follow the shape of the dose curve; as a rule, active = well fitted curve in the direction sought with a large enough effect; inconclusive = small, poorly fitted or top-dose-only effect, or another doubt; inactive = no such curve, though single readings can be large; an effect the other way counts as inactive or inconclusive.

Key:
[1] = biological target: Lysosomal acid glucosylceramidase (Homo sapiens) (UniProt P04062); experiment: Glucocerebrosidase-p2 (AID 348; in the data active = potency below about 10 µM; also: potency is read from the fitted curve at half-maximal effect); conditions: purified GBA, blue fluorogenic substrate, 40 min
Sequence of Lysosomal acid glucosylceramidase (Homo sapiens) (P04062 whole entry, looked up): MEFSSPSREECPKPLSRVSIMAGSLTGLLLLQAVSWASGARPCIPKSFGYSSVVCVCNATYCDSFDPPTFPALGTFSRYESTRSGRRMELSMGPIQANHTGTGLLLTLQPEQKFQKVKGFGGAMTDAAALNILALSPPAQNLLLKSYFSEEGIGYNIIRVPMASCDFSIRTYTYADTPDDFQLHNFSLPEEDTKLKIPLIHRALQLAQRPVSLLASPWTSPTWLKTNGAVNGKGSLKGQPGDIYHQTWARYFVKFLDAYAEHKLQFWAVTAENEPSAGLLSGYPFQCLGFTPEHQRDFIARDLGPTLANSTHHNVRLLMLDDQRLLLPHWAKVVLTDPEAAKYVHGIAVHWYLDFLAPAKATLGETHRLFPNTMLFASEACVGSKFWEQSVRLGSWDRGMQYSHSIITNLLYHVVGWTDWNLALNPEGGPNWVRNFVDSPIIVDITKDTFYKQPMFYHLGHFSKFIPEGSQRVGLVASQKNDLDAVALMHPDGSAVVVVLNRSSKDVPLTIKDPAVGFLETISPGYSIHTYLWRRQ
Procedure, shortened: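 Normal human glucocerebrosidase (0.2 nM) with blue fluorogenic substrate (80 uM final) in citrate/phosphate pH 5.9 with 10mM sodium taurocholate, 0.01% tween-20; 40 min RT, NaOH/glycine stop; fluorescence Ex 365/Em 440; AC50 from a titration from 0.6 nM upwards.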

[2] = AP1 Signaling Pathway (AID 357; active = well fitted curve in either direction with a large enough effect, not every such curve was filed as active;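 also: ME-180 reporter cells stimulated with EGF at its EC50 level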); conditions: ME-180 AP-1-bla reporter, EGF-induced, beta-lactamase ratio, 5 h; at 7.69 µM (top of the series) unless noted
Procedure, shortened: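 Titration-series screen for positive or negative modulators of EC50 EGF-induced signaling in ME-180 cells carrying an AP-1-driven beta-lactamase reporter. After 5 hours at 37 degrees Celsius, CCF4 460nm/530nm emission ratio gave %Activity; AC50 values derived.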

[3] = biological target: Cytochrome P450 1A2 (Homo sapiens) (UniProt P05177); experiment: p450-cyp1a2 (AID 410; calls by dose curve; also: potency is read from the fitted curve at half-maximal effect); conditions: recombinant CYP1A2, luciferin-ME demethylation, luminescence; series mostly up to 57 µM
Sequence of Cytochrome P450 1A2 (Homo sapiens) (P05177 whole entry, looked up): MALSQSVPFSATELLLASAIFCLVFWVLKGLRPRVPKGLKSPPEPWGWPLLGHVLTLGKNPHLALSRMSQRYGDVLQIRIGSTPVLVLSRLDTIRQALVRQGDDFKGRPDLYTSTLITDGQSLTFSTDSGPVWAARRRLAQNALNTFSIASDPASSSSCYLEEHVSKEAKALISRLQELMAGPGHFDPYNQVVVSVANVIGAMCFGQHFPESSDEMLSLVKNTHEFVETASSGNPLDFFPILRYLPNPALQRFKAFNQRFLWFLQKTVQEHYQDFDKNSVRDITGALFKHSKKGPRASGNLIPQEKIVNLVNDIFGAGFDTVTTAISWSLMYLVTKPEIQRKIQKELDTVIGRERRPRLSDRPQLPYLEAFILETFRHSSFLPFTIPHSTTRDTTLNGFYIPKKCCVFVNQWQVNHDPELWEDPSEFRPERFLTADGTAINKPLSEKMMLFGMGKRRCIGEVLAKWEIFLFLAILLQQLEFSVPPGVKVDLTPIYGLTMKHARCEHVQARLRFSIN
Procedure, shortened: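 20nM CYP1A2, 100uM Luciferin-ME (=Km), 100mM KPO4; cpd 10 min RT; +NADPH regen, 60 min RT; stop/detect 20 min; luminescence. Normalized to furafylline 57 uM = full inhibition.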

[4] = NFAT Signaling Pathway (AID 444; active = well fitted curve in either direction with a large enough effect, not every such curve was filed as active;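 also: carbachol stimulus at about its EC50 of 1 µM final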); conditions: Jurkat NFAT-bla M1, carbachol, beta-lactamase ratio, 5 h; at 7.69 µM (top of the series) unless noted
Procedure, shortened: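 Jurkat cells carrying an NFAT-driven β-lactamase reporter and co-transfected muscarinic M1 receptor were treated with compound plus carbachol (1 uM final, an EC50 level) for 5 h at 37 °C. CCF4 loading followed for 1 h at RT; 460/530 nm ratio gave %activity.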

[5] = Stat Signaling Pathway (AID 446; active = well fitted curve in either direction with a large enough effect, not every such curve was filed as active;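 also: ME-180 cervical cancer cells given 40 pM IL-6 alongside compound; SIE-controlled beta-lactamase reporter measured as 460/530 nm FRET emission ratio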); conditions: ME-180 (cervical carcinoma) SIE beta-lactamase reporter, IL-6 stimulated, 5 h; at 7.69 µM (top of the series) unless noted
Procedure, shortened: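 Compound effects on IL-6-induced STAT reporter activity were measured in ME-180 cells. After overnight culture, cells were co-treated with 40 pM IL-6 for 5 hrs before beta-lactamase substrate loading at room temperature.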

[6] = biological target: Glucocorticoid receptor (Homo sapiens) (UniProt P04150); experiment: GR-GFP Redistribution (AID 450;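 active = compounds whose dose series gives a full or clear partial fitted curve of increased nuclear translocation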; also: potency is read from the fitted curve at half-maximal effect); conditions: U2OS GR-GFP nuclear translocation, laser cytometry, 2 h
Sequence of Glucocorticoid receptor (Homo sapiens) (P04150 whole entry, looked up, the tested form may be a part): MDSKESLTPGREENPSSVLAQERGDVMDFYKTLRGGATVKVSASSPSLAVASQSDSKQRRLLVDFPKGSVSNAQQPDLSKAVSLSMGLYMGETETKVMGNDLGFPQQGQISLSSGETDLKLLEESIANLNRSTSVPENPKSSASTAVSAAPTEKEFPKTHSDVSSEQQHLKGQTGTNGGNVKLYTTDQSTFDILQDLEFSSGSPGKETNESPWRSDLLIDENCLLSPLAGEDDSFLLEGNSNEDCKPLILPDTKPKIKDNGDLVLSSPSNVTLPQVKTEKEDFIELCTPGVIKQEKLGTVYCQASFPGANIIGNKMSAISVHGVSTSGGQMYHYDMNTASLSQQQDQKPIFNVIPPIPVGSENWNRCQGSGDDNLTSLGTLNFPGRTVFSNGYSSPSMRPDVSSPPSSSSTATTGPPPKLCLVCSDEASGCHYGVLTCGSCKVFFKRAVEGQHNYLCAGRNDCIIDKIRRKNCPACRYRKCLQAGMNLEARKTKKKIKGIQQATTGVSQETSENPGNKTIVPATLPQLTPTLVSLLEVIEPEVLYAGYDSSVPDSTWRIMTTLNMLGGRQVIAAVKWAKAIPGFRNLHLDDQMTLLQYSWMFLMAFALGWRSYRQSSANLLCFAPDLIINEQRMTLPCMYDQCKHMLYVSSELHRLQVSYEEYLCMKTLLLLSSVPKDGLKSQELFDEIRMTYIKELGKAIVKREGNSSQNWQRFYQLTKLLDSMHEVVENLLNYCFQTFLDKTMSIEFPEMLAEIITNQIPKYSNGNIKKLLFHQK

[7] = biological target: Glucocorticoid receptor (Homo sapiens) (UniProt P04150); experiment: GR-EFC Redistribution (AID 451; calls by dose curve; also: potency is read from the fitted curve at half-maximal effect); conditions: CHO-K1 GR-EFC translocation, beta-gal luminescence, 2 h
Procedure, shortened: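 CHO-K1 cells stably expressing nuclear-localized β-gal enzyme acceptor and GR fused C-terminally to the enzyme donor fragment; ligand-driven nuclear translocation restores β-gal by complementation. Compounds titrated up to 46 uM final, 2 h at 37 °C; luminescence read.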

[8] = biological target: Mitogen-activated protein kinase 10 (Mus musculus) (UniProt Q61831); experiment: JNK3 AlphaScreen Assay (AID 530; active = well fitted curve in either direction with a large enough effect, not every such curve was filed as active;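 also: kinase came from lysate of stimulated human HepG2 cells; signal reports phosphorylation of biotinylated GST-cJun 1-79 at Ser73 with 10 µM ATP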); conditions: JNK3 lysate, c-Jun phosphorylation; series mostly up to 57.1 µM
Procedure, shortened: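 Biotinylated GST-cJun(1-79) served as substrate for JNK3 in HepG2 lysates stimulated with IL-1beta and TNF-alpha. ATP was 10 uM final, pH 7.6. Ser73 phosphorylation was quantified by AlphaScreen (680 nm excitation).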

[9] = biological target: 3',5'-cyclic-AMP phosphodiesterase 4B (Homo sapiens) (UniProt Q07343); experiment: qHTS Assay for Inhibitors of PDE-IV (AID 607; active = well fitted activation curve with a large enough effect in the main read-out, with a control signal flat, not every such curve was filed as active); conditions: HEK293 ACTOne CNG channel cells, membrane potential fluorescence; series mostly up to 22.9 µM
Sequence of 3',5'-cyclic-AMP phosphodiesterase 4B (Homo sapiens) (Q07343 whole entry, looked up): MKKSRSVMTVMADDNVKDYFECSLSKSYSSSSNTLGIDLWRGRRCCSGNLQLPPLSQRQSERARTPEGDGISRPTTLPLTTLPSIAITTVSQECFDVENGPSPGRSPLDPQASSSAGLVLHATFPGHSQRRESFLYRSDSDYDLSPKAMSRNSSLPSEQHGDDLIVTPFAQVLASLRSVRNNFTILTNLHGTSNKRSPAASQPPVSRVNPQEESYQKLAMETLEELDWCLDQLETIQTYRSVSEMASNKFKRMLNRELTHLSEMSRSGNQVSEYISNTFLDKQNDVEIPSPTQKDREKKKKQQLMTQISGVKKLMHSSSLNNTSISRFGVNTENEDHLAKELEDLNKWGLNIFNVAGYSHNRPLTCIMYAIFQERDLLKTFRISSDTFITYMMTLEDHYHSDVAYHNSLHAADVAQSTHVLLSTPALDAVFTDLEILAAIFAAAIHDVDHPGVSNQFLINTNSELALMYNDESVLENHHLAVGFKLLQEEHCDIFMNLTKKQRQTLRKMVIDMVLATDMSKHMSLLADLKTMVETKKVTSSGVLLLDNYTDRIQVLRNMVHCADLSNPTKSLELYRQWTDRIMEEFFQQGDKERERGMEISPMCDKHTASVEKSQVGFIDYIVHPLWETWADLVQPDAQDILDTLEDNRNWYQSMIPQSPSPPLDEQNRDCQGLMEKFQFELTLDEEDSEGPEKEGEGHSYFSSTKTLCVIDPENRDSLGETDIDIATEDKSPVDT
Procedure, shortened: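 ACTOne HEK293 cells carry a modified cAMP-gated CNG channel and express endogenous PDE4; plated 1000 cells/well, compounds up to 22.9 uM final. Membrane-potential dye fluorescence (ex 535/em 590) was read; parental cells received 10 uM forskolin + 100 uM RO 20-1724.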

[10] = biological target: Cytochrome P450 3A4 (Homo sapiens) (UniProt P08684); experiment: qHTS Assay for Activators of Cytochrome P450 3A4 (AID 885); conditions: recombinant CYP3A4, Luciferin-PPXE luminescence, 60 min; series mostly up to 57.1 µM; also: nearly all actives have a fitted effect of over 65% in size
Sequence of Cytochrome P450 3A4 (Homo sapiens) (P08684 whole entry, looked up): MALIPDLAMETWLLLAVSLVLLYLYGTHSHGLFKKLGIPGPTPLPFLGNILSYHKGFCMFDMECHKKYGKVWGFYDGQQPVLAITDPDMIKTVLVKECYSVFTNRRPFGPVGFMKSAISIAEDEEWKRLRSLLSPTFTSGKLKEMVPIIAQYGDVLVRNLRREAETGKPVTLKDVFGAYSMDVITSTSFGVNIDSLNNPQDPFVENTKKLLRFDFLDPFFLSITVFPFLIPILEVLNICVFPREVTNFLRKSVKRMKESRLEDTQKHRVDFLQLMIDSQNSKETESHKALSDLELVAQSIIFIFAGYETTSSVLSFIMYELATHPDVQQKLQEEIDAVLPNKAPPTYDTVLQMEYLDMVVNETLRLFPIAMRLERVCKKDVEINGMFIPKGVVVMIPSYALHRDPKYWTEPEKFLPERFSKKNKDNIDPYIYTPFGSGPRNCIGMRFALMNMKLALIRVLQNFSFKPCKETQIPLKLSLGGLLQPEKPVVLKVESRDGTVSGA
Procedure, shortened: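 CYP3A4 activity: Luciferin-PPXE O-dealkylation, 25uM substrate, 200mM KPO4, RT throughout. Read-out is luciferase luminescence; higher values reflect activation.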

[11] = biological target: Dual specificity protein kinase CLK4 (Homo sapiens) (UniProt Q9HAZ1); experiment: qHTS Assay for Inhibitors of CDC-like Kinase 4 (Kinase-Glo Assay) (AID 1770); conditions: recombinant Clk4, Kinase-Glo ATP depletion luminescence; series mostly up to 66.7 µM; also: nearly all actives have a fitted effect of over 65% in size
Sequence of Dual specificity protein kinase CLK4 (Homo sapiens) (Q9HAZ1 whole entry, looked up): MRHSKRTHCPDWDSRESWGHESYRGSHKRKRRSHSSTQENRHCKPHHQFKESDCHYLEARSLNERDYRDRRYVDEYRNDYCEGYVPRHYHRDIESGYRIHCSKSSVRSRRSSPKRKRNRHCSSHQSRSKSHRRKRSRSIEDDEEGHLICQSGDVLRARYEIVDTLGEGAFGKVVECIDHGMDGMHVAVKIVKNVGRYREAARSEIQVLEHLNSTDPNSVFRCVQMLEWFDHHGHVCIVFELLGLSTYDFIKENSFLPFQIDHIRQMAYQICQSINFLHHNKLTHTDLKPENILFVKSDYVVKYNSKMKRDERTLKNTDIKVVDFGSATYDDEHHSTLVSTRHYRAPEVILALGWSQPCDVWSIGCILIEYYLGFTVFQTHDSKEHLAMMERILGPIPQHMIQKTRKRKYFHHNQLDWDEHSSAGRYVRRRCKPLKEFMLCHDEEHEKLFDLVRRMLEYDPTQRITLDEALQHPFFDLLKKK
Procedure, shortened: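 Readout: Kinase-Glo luminescence from ATP left after a 4.5 h room-temperature reaction of 25 nM Clk4 with 100 uM RS peptide and 1 uM ATP (final). Buffer: 25 mM Tris pH 7.5, 10 mM MgCl2.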

[12] = biological target: Dual specificity protein kinase CLK4 (Homo sapiens) (UniProt Q9HAZ1); experiment: qHTS Assay for Inhibitors of CDC-like Kinase 4 (ADP-Glo Assay) (AID 1771); conditions: recombinant CLK4, ADP-Glo luminescence; series mostly up to 80 µM; also: nearly all actives have a fitted effect of over 70% in size
Procedure, shortened: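 25 nM Clk4, 100 uM RS peptide, 1 uM ATP (final); 2 mM MgCl2, 0.5 mM EGTA, 2.5 mM DTT, 0.01% Triton X-100; 1 hr RT. ADP-Glo readout: ATP depletion 45 min, conversion/luciferase 30 min, luminescence.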

[13] = biological target: Dual specificity protein kinase CLK4 (Homo sapiens) (UniProt Q9HAZ1); experiment: qHTS Assay for Inhibitors of CDC-like Kinase 4 (ADP-FP Assay) (AID 1795); conditions: Transcreener ADP fluorescence polarization; series mostly up to 50 µM;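 also: recombinant human CLK4 phosphorylating RS repeat peptide at 1 µM ATP; nearly all actives have a fitted effect of over 60% in size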
Procedure, shortened: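 FP readout: Orange Transcreener ADP2 tracer (4 nM) plus ADP antibody, read after 30 min at room temperature. Kinase step: 6.25 nM Clk4, 100 uM RS peptide, 1 uM ATP, pH 7.5, 1 h.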

[14] = biological target: Ubiquitin carboxyl-terminal hydrolase 1 (Homo sapiens) (UniProt O94782); experiment: Inhibitors of USP1/UAF1: Pilot qHTS (AID 504865); conditions: purified USP1/UAF1, Ub-rhodamine cleavage fluorescence; series mostly up to 54.9 µM;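 also: rhodamine fluorescence freed from ubiquitin-rhodamine substrate followed over time; top concentration of the series differs between compounds; nearly all actives have a fitted effect of over 35% in size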
Sequence of Ubiquitin carboxyl-terminal hydrolase 1 (Homo sapiens) (O94782 whole entry, looked up): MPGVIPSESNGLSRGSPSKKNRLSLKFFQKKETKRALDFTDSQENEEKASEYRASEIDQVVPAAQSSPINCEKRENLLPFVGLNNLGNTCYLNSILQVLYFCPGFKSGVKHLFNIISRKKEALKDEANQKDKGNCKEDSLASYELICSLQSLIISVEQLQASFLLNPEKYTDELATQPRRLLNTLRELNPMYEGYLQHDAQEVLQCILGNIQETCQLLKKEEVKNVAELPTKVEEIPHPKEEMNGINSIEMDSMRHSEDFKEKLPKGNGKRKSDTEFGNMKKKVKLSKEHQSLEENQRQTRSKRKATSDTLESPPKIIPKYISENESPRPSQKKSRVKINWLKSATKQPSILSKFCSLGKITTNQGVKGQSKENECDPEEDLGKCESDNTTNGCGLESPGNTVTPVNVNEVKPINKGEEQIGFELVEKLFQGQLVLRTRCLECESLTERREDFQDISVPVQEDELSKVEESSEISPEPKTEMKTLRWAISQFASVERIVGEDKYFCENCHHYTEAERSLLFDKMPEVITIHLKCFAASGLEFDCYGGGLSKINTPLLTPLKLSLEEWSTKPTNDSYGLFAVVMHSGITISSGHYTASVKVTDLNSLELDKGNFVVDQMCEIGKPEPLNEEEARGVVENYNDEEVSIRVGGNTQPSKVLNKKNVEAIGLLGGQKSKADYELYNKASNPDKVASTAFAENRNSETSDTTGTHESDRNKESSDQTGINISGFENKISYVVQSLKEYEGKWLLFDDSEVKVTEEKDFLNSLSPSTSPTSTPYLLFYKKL
Procedure, shortened: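 1nM USP1/UAF1 + cpd, 15 min RT; start w/ Ub-Rho 150nM final; kinetic FL 480/540 nm, 6 reads q60 s. Buffer 50mM HEPES pH 7.8, 0.5mM EDTA, 1mM TCEP, 0.01% Tween-20, 0.1 mg/ml BSA.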

[15] = Primary qHTS for small molecule stabilizers of the endoplasmic reticulum resident proteome: Secreted ER Calcium Modulated Protein (SERCaMP) assay (AID 1508630); conditions: SH-SY5Y GLuc-SERCaMP (Gaussia luciferase released on ER calcium loss) secretion, thapsigargin, luminescence; series mostly up to 38.4 µM
Procedure, shortened: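 The SH-SY5Y reporter protocol was run at 3 concentrations up to 38.3 uM (primary) or 11 concentrations (follow-up): 16 h compound, 100 nM thapsigargin for 4 h, then extracellular luciferase luminescence.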

[16] = biological target: Cytochrome P450 2C9 (Homo sapiens) (UniProt P11712); experiment: qHTS Assay for Inhibitors and Substrates of Cytochrome P450 2C9 (AID 883); conditions: recombinant CYP2C9, luciferin-H luminescence, 60 min; series mostly up to 57.1 µM; also: potency is read from the fitted curve at half-maximal effect; nearly all actives have a fitted effect of over 60% in size
Procedure, shortened: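 CYP2C9 deoxyluciferin hydroxylation, 37C, 60 min with NADPH regeneration; 10nM enzyme, 100uM Luciferin-H (KM). Glo detection reagent stopped reaction; luminescence normalized to sulphaphenazole (57uM) full inhibition.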

[17] = biological target: Cytochrome P450 3A4 (Homo sapiens) (UniProt P08684); experiment: qHTS Assay for Inhibitors and Substrates of Cytochrome P450 3A4 (AID 884); conditions: recombinant CYP3A4, Luciferin-PPXE luminescence; series mostly up to 57.1 µM; also: potency is read from the fitted curve at half-maximal effect; nearly all actives have a fitted effect of over 50% in size
Procedure, shortened: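 Luminescent readout of luciferin produced by CYP3A4 (20 nM) dealkylation of Luciferin-PPXE, 25 uM (its KM). NADPH-driven reaction ran 60 min at RT after 10 min compound preincubation; data scaled to 57 uM ketoconazole as 100% inhibition.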

[18] = biological target: Cytochrome P450 2C19 (Homo sapiens) (UniProt P33261); experiment: qHTS Assay for Inhibitors and Substrates of Cytochrome P450 2C19 (AID 899); conditions: recombinant CYP2C19, luciferin-H EGE luminescence; series mostly up to 57.1 µM; also: potency is read from the fitted curve at half-maximal effect; nearly all actives have a fitted effect of over 60% in size
Sequence of Cytochrome P450 2C19 (Homo sapiens) (P33261 whole entry, looked up): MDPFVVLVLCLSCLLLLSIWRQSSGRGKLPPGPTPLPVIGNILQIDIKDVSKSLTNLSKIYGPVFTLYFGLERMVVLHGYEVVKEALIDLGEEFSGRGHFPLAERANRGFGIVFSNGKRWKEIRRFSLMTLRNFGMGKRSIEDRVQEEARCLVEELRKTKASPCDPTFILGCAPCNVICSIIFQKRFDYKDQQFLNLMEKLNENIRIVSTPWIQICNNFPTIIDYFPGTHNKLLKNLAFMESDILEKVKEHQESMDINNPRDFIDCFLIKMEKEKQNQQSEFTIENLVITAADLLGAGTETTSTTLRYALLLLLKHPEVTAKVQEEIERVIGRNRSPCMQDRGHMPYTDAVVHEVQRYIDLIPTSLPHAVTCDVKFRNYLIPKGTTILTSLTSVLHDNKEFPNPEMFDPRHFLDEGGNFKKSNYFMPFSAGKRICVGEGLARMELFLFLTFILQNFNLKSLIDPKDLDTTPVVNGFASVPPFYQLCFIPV
Procedure, shortened: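 In 50mM KPO4, the reaction held 5nM enzyme and KM-level (10uM) Luciferin-H EGE; it ran 60 min at 37C after NADPH regeneration and a 10 min compound preincubation. Luminescence values were scaled to 57uM ketoconazole as complete inhibition.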

Row | SMILES | Potency [1] | activity change, negative = inhibition [2] | Potency [3] | activity change, negative = inhibition [4] | activity, negative = inhibition [5] | Potency [6] | Potency [7] | Potency [8] | Potency [9] | Potency [10] | Potency [11] | Potency [12] | Potency [13] | Potency [14] | outcome [15] | Potency [16] | Potency [17] | Potency [18]
1 | COCCn1c(=O)c(C)nc2cncnc21 | > 11.4 µM | -8.48% | 15.8 µM (active) | 3.43% | -7.75% | > 9.22 µM | > 46 µM | inactive | inactive | inactive | inactive | inactive | inactive | inactive | inactive |  |  | 
2 | COc1ncc2nc(C)c(=O)n(-c3ccccc3)c2n1 | > 11.4 µM | -2.25% | 5.01 µM (active) | 2.66% | -8.97% | > 9.22 µM | > 46 µM | inactive | inactive | inactive | inactive | inactive | inactive | inactive | inactive |  |  | 
3 | COc1ccc(-n2c(=O)c(C)nc3cnc(N4CCOCC4)nc32)cc1 | > 11.4 µM | -10.2% | 12.6 µM (active) | 3.24% | -6.68% | > 9.22 µM | > 46 µM | inactive | inactive | inactive | inactive | inactive | inactive | inactive | inactive |  |  | 
4 | COc1cccc(Cn2c(=O)c(-c3cccs3)nc3cncnc32)c1 | > 11.4 µM | -13.8% | 5.01 µM (active) | -4.4% | 0.799% | > 9.22 µM | > 46 µM | inactive |  | inactive | inactive | inactive | inactive | inactive | inactive | 2.51 µM (active) | 5.01 µM (active) | 5.01 µM (active)
5 | COc1cccc(Cn2c(=O)c(-c3ccccc3)nc3cnc(OC)nc32)c1 | > 11.4 µM | -11.6% | 15.8 µM (active) | -17.4% | 1.57% | > 9.22 µM | > 46 µM | inactive |  | inactive | inactive | inactive | inactive | inactive | inactive |  | 7.94 µM (active) | 
6 | O=c1c(-c2cccc(Cl)c2)nc2cncnc2n1C1CC1 | > 11.4 µM | -20.9% | 0.631 µM (active) | -7.65% | -4.14% | > 9.22 µM | > 46 µM | inactive | inactive | inactive | inactive | inactive | inactive | inactive | inactive |  |  | 
